Compounds without any hit were thinned out: in the full panel of roughly 83,000, 20% have a hit.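 How to read the values: 0–100, growth inhibition (40 = 60% inhibited); 0, no net growth; -100 to 0, cell death (-40 = 40% of starting cells died; -100 = all dead).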 Calls of active or inactive are those of the source. Rule for the calls: active = growth percent below 10; inactive = the rest.
Legend:
Assay in all cases: NCI-60 one-dose screen, 48 h (100 = growth as untreated, 0 = no growth, -100 = all killed)
Details in all cases: 10 µM unless noted
DU-145 prostate = tested on: DU-145 prostate
K-562 leukemia = tested on: K-562 leukemia
MALME-3M melanoma = tested on: MALME-3M melanoma
MDA-MB-231 breast = tested on: MDA-MB-231 breast
SF-268 CNS = tested on: SF-268 CNS
SF-295 CNS = tested on: SF-295 CNS
SF-539 CNS = tested on: SF-539 CNS
M14 melanoma = tested on: M14 melanoma
HCT-15 colon = tested on: HCT-15 colon
HT29 colon = tested on: HT29 colon
SNB-75 CNS = tested on: SNB-75 CNS
SNB-19 CNS = tested on: SNB-19 CNS
U251 CNS = tested on: U251 CNS
PC-3 prostate = tested on: PC-3 prostate
SK-MEL-5 melanoma = tested on: SK-MEL-5 melanoma
UACC-62 melanoma = tested on: UACC-62 melanoma
LOX IMVI melanoma = tested on: LOX IMVI melanoma
SK-MEL-28 melanoma = tested on: SK-MEL-28 melanoma
UACC-257 melanoma = tested on: UACC-257 melanoma
RXF 393 renal = tested on: RXF 393 renal

Measured: growth

C/C=C(\C)C(=O)O[C@@H]1C(O)[C@H]2OC(COC(=O)CCC(=O)CCCCCC[C@H](CCCCC)O[C@@H]3OC(C)[C@H](OC(C)=O)C(O)[C@H]3O2)[C@H]1OC(=O)/C=C/c1ccccc1 (stereo partly specified)
inactive: DU-145 prostate 22.5% | K-562 leukemia 30.2% | MALME-3M melanoma 14.9% | SF-268 CNS 18.1% | HCT-15 colon 13% | SNB-19 CNS 34.7% | PC-3 prostate 21.3% | SK-MEL-28 melanoma 18.5%
active: MDA-MB-231 breast -5.32% | SF-295 CNS -33.6% | SF-539 CNS -9.75% | M14 melanoma -13.1% | HT29 colon 5.27% | SNB-75 CNS 1.65% | U251 CNS 8.26% | SK-MEL-5 melanoma -79.1% | UACC-62 melanoma -46.8% | LOX IMVI melanoma -49.9%

C=CCCCCCCCCC(=O)[O-].C=CCCCCCCCCC(=O)[O-].[Zn+2]
inactive: DU-145 prostate 114% | K-562 leukemia 92% | MALME-3M melanoma 108% | SF-268 CNS 106% | SF-295 CNS 97.7% | SF-539 CNS 97.9% | UACC-257 melanoma 98.5% | M14 melanoma 107% | HCT-15 colon 101% | HT29 colon 105% | SNB-75 CNS 103% | U251 CNS 89% | PC-3 prostate 85.7% | SK-MEL-5 melanoma 113% | UACC-62 melanoma 99.4% | LOX IMVI melanoma 90.5% | SK-MEL-28 melanoma 104%

O=C(Nc1ccc([As]=[As]c2ccc(NC(=O)c3ccccc3)cc2)cc1)c1ccccc1 (stereo unspecified)
active: DU-145 prostate -96% | K-562 leukemia -16.8% | MALME-3M melanoma -80.5% | RXF 393 renal -97.8% | SF-268 CNS -91.4% | SF-295 CNS -52.7% | SF-539 CNS -90.9% | UACC-257 melanoma -87% | M14 melanoma -89% | HCT-15 colon -79.6% | HT29 colon -35.7% | SNB-75 CNS -97% | U251 CNS -78.6% | PC-3 prostate -86.2% | SK-MEL-5 melanoma -99.6% | LOX IMVI melanoma -52.2% | SK-MEL-28 melanoma -94%

CCNc1nc(Cl)nc(NCC)n1
inactive: DU-145 prostate 123% | K-562 leukemia 35.1% | MALME-3M melanoma 133% | MDA-MB-231 breast 104% | SF-268 CNS 102% | SF-295 CNS 84.1% | SF-539 CNS 97.2% | UACC-257 melanoma 89% | M14 melanoma 101% | HT29 colon 107% | SNB-75 CNS 93.6% | SNB-19 CNS 93% | U251 CNS 104% | PC-3 prostate 89.9% | SK-MEL-5 melanoma 98.2% | UACC-62 melanoma 102% | LOX IMVI melanoma 97.9% | SK-MEL-28 melanoma 115%

COC(=O)[C@@H](C)C[C@H](Cc1ccccc1)NC(=O)c1csc(CC[C@H](C(C)C)N(C)C(=O)[C@@H](NC(=O)[C@H]2CCCCN2C)C(C)C)n1
inactive: DU-145 prostate 10.8% | MALME-3M melanoma 61.2% | MDA-MB-231 breast 14.2% | SF-268 CNS 27% | HCT-15 colon 10.9% | SNB-75 CNS 42.6% | SNB-19 CNS 35.4% | U251 CNS 14.8% | PC-3 prostate 27.6% | UACC-62 melanoma 40.7% | LOX IMVI melanoma 28.6% | SK-MEL-28 melanoma 63.2%
active: K-562 leukemia 6.9% | SF-295 CNS -6.82% | SF-539 CNS -9.08% | M14 melanoma -13.3% | HT29 colon 3.34% | SK-MEL-5 melanoma -19.5%

C=C1[C@@H](C)[C@H]2[C@H](Cc3ccccc3)NC(=O)[C@]23[C@@H](O)/C=C/[C@@](C)(O)C(=O)[C@@H](C)C/C=C/[C@H]3[C@@H]1O
inactive: DU-145 prostate 82.9% | K-562 leukemia 52% | MALME-3M melanoma 62.5% | MDA-MB-231 breast 32.9% | SF-268 CNS 24.5% | SF-295 CNS 39.2% | SF-539 CNS 21.9% | M14 melanoma 68.8% | HCT-15 colon 66.1% | HT29 colon 25.3% | SNB-19 CNS 40.7% | U251 CNS 21.9% | PC-3 prostate 45.2% | SK-MEL-5 melanoma 77.6% | UACC-62 melanoma 65.6% | LOX IMVI melanoma 27.1% | SK-MEL-28 melanoma 67.1%
active: SNB-75 CNS -8.47%

O=C(NCCN1CC1)C(=O)NCCN1CC1
inactive: DU-145 prostate 90.2% | K-562 leukemia 87.9% | MALME-3M melanoma 103% | MDA-MB-231 breast 99.3% | SF-268 CNS 77.8% | SF-295 CNS 51% | SF-539 CNS 101% | UACC-257 melanoma 85.1% | M14 melanoma 92.9% | HCT-15 colon 95.2% | HT29 colon 68.9% | SNB-75 CNS 76% | SNB-19 CNS 101% | PC-3 prostate 93.2% | SK-MEL-5 melanoma 94.6% | UACC-62 melanoma 91.7% | LOX IMVI melanoma 80.2% | SK-MEL-28 melanoma 102%

COc1cc(C=C2c3ccccc3C(=O)c3ccccc32)ccc1OCCCCOc1cc2c(cc1OC)C(=O)N1CCCC1C=N2 (stereo unspecified)
active: DU-145 prostate -92.7% | K-562 leukemia -15.4% | MALME-3M melanoma -28.8% | MDA-MB-231 breast -23.7% | SF-268 CNS -59.9% | SF-295 CNS -42.2% | SF-539 CNS -70.9% | UACC-257 melanoma -73.3% | M14 melanoma -66.7% | HCT-15 colon -75.6% | HT29 colon -64.6% | SNB-75 CNS -90.9% | SNB-19 CNS -89.2% | U251 CNS -100% | PC-3 prostate -45.9% | SK-MEL-5 melanoma -92.4% | UACC-62 melanoma -90.1% | LOX IMVI melanoma -100% | SK-MEL-28 melanoma -82.8%

Nc1ccc2c(c1)oc1ccccc12
inactive: DU-145 prostate 103% | K-562 leukemia 89.5% | MDA-MB-231 breast 80.2% | RXF 393 renal 92.4% | SF-268 CNS 83.3% | SF-295 CNS 102% | SF-539 CNS 104% | UACC-257 melanoma 92.6% | M14 melanoma 101% | HT29 colon 92.2% | SNB-75 CNS 81.1% | SNB-19 CNS 110% | U251 CNS 94.4% | PC-3 prostate 82.6% | SK-MEL-5 melanoma 104% | UACC-62 melanoma 94.9% | LOX IMVI melanoma 109% | SK-MEL-28 melanoma 104%

— PubChem BioAssay (NCI)
